These results are taken from PubChem BioAssay (NCI).

Compounds without any hit were thinned out: in the full panel of roughly 83,000, 20% have a hit.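 A percent growth of 40 corresponds to 60% growth inhibition; 0 means no net growth; -100 means all cells died. Active threshold: below 10.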 Values without a mark were called inactive. Calls of active or inactive are those of the source.

The test deals with HCT-15 colon. In words: NCI-60 one-dose screen, 48 h (100 = growth as untreated, 0 = no growth, -100 = all killed). As to conditions: 10 µM unless noted. The procedure:
Growth inhibition of the HCT-15 human tumor cell line is measured as a screen for anti-cancer activity. Cells are grown in 96 well plates and exposed to the test compound for 48 hours. Compounds are tested at a single concentration, which is 10^-5 M for most compounds. The reported endpoint is percent growth (GI% or GIPRCNT), where numbers from 0 - 100% represent growth inhibition, and numbers from -100% - 0 represent cell death. For example, a value of 40 represents 60% growth inhibition. A value of 0 means no net growth occurred over the course of the experiment. A value of -40 indicates 40% of cells at the beginning of the experiment died by the end of the experiment. A value of -100 means all cells are dead at the end of the experiment.
NCI-60 Human Tumor Cell Lines Screen was performed using the standard one-dose NCI protocol, which is described in more detail at https://dtp.cancer.gov/discovery_development/nci-60/default.htm.
Compounds with GIPRCNT values below 10 were considered active. Activity score was based on GIPRCNT using the following formula: […]
Score is 0 for GIPRCNT values of 100 or above, 50 for GIPRCNT values of 0, and 100 for GIPRCNT values of -100.
For `NS(=O)(=O)c1ccc(CCn2c(SCC(=O)N/N=C/c3cc4ccccc4[nH]3)nc3ccccc3c2=O)cc1`, the growth was 91.4%. For `COc1ccc(/C=C/C(=O)CCC(=O)O)cc1OC` the value was 115%. For `O=C1Nc2ccc(Br)cc2/C1=N/c1nc(-c2ccccc2)cs1` the value was 94.9%; for `CCSc1cnnc2ccccc12`, 105%. For `O=C1OCC2=C1C(c1ccccc1)c1cc3c(cc1N2CCO)CCC3` (stereo not given) the value was 14.1%. For the compound `O=C(Nc1cccc(N=Cc2c(O)ccc3ccccc23)c1)c1ccccc1`, the growth is 93.6%. Take `CC1=CCC2C1CC=C(C)C(CC[C@H]1[C@@](C)(O)CCC3OC(C)(C)[C@H](OC(=O)c4ccccc4)CC[C@@]31C)C2(C)C` (stereo not given in full): the growth is 81.9%.

As to `COc1cc(/C=N/NC(=O)Cn2c(-c3ccc(C)o3)nc3ccccc32)ccc1OCc1ccccc1`, the growth was 74.1%.

As to `NC(=O)N/N=C\c1ccc([N+](=O)[O-])o1`, the growth is 92.5%. For `O=C(Nc1ccc(-n2ccc3c(NC(=O)c4ccccc4)nccc32)cc1)c1ccc(N2CCOCC2)c(C(F)(F)F)c1` the value was 20%; for `CCCCCCCCCCCCCCCCCC(=O)[O][Sn]([CH2]CCC)([CH2]CCC)[CH2]CCC`, -82.6% (active). The same measure for `CN(C)CC(=O)c1ccc2cc(Br)c3ccccc3c2c1`: 62.1%; for `COc1ccc2[nH]cc(C3(c4c[nH]c5ccc(OC)cc45)C(=O)Nc4ccc(F)cc43)c2c1`: 86.6%.

With `Cc1cc(C#Cc2ccc(C(C)(C)C)cc2)ccc1-n1c(/C=C/c2c(Cl)cccc2Cl)nc2ccccc2c1=O`, the growth was 90.9%. The same measure for `CN1C2CCC1/C(=C\c1ccc(F)cc1)C(=O)/C2=C/c1ccc(F)cc1`: 38.7%.

As to `ClC1(Cl)C2CCCCCCC21` (stereo not given), the growth was 107%. For `COc1ccc(/C=C(\C#N)c2cc(OC)c(OC)c(OC)c2)cc1`, the growth was 15.2%. The same measure for `CCN(CC)CCNC(=O)C(F)(F)C(F)(F)C(F)(F)F`: 100%; for `COc1cc(C2CC(=O)Nc3c2cnn3C)cc(OC)c1OC` (stereo not given): 107%; for `CN(C)CCNC(=O)n1cc(-c2ccncc2)c(-c2cc(O)cc(Cl)c2)n1`: 77.1%. The same measure for `CCOC(=O)C#Cc1c(C(=O)OCC)nnn1[C@@H]1O[C@H](COC(C)=O)[C@@H](OC(C)=O)[C@H]1OC(C)=O`: 44%; for `N=C(N)c1ccc(NCCNc2ccc(C(=N)N)cc2)cc1`: 90.6%. The same measure for `O=C(Nc1ccc([N+](=O)[O-])cc1)c1cc2ccccc2cc1O`: 0.0174% (active). As for `CCN(CC)CCCC(C)Nc1c(-c2ccccc2)cnc2cc(Cl)ccc12` (stereo not given), the growth was 29.5%. For `COc1ccc2nc(-c3ccc(-c4noc(-c5ccc(Cl)cc5)n4)cc3)[nH]c2c1` the value was 75.8%.

As for `COc1ccc(-c2cc(C(=O)Nc3ccc(C)cc3)nc3[nH]c(=O)sc23)cc1`, the growth is 63.8%.

On to `CN(C)c1ccc(C2(Cl)c3ccccc3N(C)c3ccccc32)cc1`, for which the growth was 64.5%. Turning to `COc1ccc(NC(=O)c2sc3c(=O)[nH]c(C(F)(F)F)nc3c2C)cc1`, the growth was 104%. The same measure for `O=S(=O)(Nc1ccc2ccccc2c1)N1CCCCC1`: 40.6%. The same measure for `CCOC(=O)CCN(CCC(=O)OCC)c1ccccc1`: 101%; for `O=C(CC(=O)c1ccccc1F)Nc1ccc([N+](=O)[O-])cc1`: 87.8%. As to `CCc1c(C)c2ccc(O)c(-c3cc(-c4ccccc4)c(C#N)c(=O)[nH]3)c2oc1=O`, the growth was 96.5%. The same measure for `Cc1[nH]c2ccccc2c1C1=CC(=O)C=CC1=O`: 74.6%; for `COc1ccc(/C=N/NC(N)=S)c(OC)n1`: 86.9%. The same measure for `CN(C)c1nc(-c2cccs2)n2nc(-c3ccco3)cc2n1`: 79.4%; for `CCOC(=O)c1ccc(NC(=O)CSC(N)=O)cc1`: 99.4%.

Consider `C=C1C(=O)O[C@H]2[C@H]1CC/C(COC(=O)NCc1c[nH]c3ccc(OC)cc13)=C\CC[C@@]1(C)O[C@@H]21`, for which the growth is -26.1% (active).

On to `COc1cccc(NC(=O)OC(C)C)c1`, for which the growth is 96.3%. As to `C[C@@H]1N=C(c2ccc3ccccc3c2)Nc2nc3ccccn3c2C1=O`, the growth is 33.8%. The same measure for `CCCCOc1nc2ccc(C)cc2cc1/C=C/C(=O)/C=C(O)/C=C/c1cc2cc(C)ccc2nc1OCCCC`: 110%.
